Experimental findings from PubChem BioAssay (EPA / NIEHS) are described below.

In assay [1] the target is Estrogen receptor beta (Homo sapiens) (UniProt Q92731). Put plainly: OT_ER_ERbERb_1440: Odyssey Thera (OT) 24-hour HEK293T Protein-Complementation Assay for Estrogen Receptor-beta/-beta Homodimer (AID 2283380).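 Also: fluorescence gain from ER beta LBD homodimer complementation read by laser scanning cytometry; scored as signal increase over DMSO baseline for both agonists and antagonists.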 In outline: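 Fluorescence increase, nuclear for agonists or whole-cell for antagonists, relative to DMSO vehicle, quantified by laser scanning cytometer after fixation and Draq5 staining. Readout from 24 h treatment of HEK293T cells carrying complementation-paired ER beta LBD (aa 310-547).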

Assay [2] addresses Estrogen receptor (Homo sapiens) (UniProt P03372). Put plainly: OT_ERa_GFPERaERE_0480: Odyssey Thera (OT) 8-hour HeLa Transcription Induction Assay for Estrogen Receptor (AID 2283381; active = hit-call score of the fitted dose curve at least 0.9, where 1 is the maximum; inactive = score below 0.9). In outline: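 HeLa cells dosed with compound and imaged by fluorescence microscopy at 8 h; GFP induction from an ERE reporter quantified by high-content image analysis and fitted as gain of signal against DMSO baseline.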

Assay [3] shares this target. Nature of the assay: OT_ERa_GFPERaERE_0120: Odyssey Thera (OT) 2-hour HeLa Transcription Induction Assay for Estrogen Receptor (AID 2283382). In a few lines: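 HeLa cells were dosed with test chemical and read 2 hours later for GFP-ERα/ERE-linked fluorescent protein induction by fluorescence microscopy. Gain-of-signal was fitted relative to DMSO baseline, quantified by high content image analysis.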

Assay [4] deals with Retinoic acid receptor RXR-alpha (Homo sapiens) (UniProt P19793). Put plainly: OT_NURR1_NURR1RXRa_1440: Odyssey Thera (OT) 24-hour HEK293T Protein Complementation Assay for Nurr1/retinoid X receptor (RXR) (AID 2283386). In outline:
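HEK293T cells were dosed with compound and read 24 h later by fluorescence intensity in a protein-fragment complementation format, where Nurr1–RXRα interaction reconstitutes a split reporter. Activity was fitted as gain of signal relative to DMSO baseline.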

Assay [5] addresses Peroxisome proliferator-activated receptor gamma (Homo sapiens) (UniProt P37231). Put plainly: OT_PPARg_PPARgSRC1_0480: Odyssey Thera (OT) 8-hour Protein-Complementation Assay for Peroxisome Proliferator-activated Receptor Gamma / SRC-1 Co-activator (AID 2283387).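 Also: nuclear to cytoplasmic split Venus YFP fluorescence ratio reporting PPARg SRC-1 interaction.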 In outline: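 Split-YFP (IFP1/IFP2) PPARg/SRC-1 reporter, HEK293T, 37 °C, 5% CO2; 8 h compound; formaldehyde fix + Draq5; high-content imaging, N/C ratio, ≥350 cells/image, positive direction vs DMSO.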

The target is the same in assay [6]. Put plainly: OT_PPARg_PPARgSRC1_1440: Odyssey Thera (OT) 24-hour Protein-Complementation Assay for Peroxisome Proliferator-activated Receptor Gamma/ SRC-1 Co-activator (AID 2283388).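 Also: nuclear to cytoplasmic ratio of reconstituted Venus YFP fluorescence in fixed imaged cells.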 In a few lines: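 Transient HEK293T, YFP fragments 1-158/159-239 (mutant IFP1/IFP2) fused to PPARg/SRC-1; 24 h dosing; fix 4% formaldehyde, Draq5; Opera imaging 488/635 nm; N/C ratio, gain vs DMSO.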

The target of assay [7] is Bile acid receptor (Homo sapiens) (UniProt Q96RI1). Nature of the assay: OT_FXR_FXRSRC1_0480: Odyssey Thera (OT) 8-hour HEK293T Protein-Complementation Assay for Farnesoid X receptor/SRC-1 Co-activator (AID 2283383). In outline: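 HEK293T cells expressing FXR and SRC-1 fused to reporter fragments were dosed with compound for 8 h; fluorescence from the reconstituted reporter marked co-activator recruitment. Gain of signal was fitted against the DMSO baseline.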

Assay [8] has the same target. Put plainly: OT_FXR_FXRSRC1_1440: Odyssey Thera (OT) 24-hour HEK293T Protein-Complementation Assay for Farnesoid X receptor/SRC-1 Co-activator (AID 2283384). In a few lines: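 HEK293T cells were dosed with compound and read 24 h later by fluorescence intensity from protein-fragment complementation reporting FXR/SRC-1 co-activator interaction. Gain of signal was fitted relative to DMSO negative control as baseline.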

Assay [9] can be described thus: CEETOX_H295R_11DCORT: CeeTox H295R High-throughput Steroidogenesis Assay for 11-Deoxycortisol (11DCORT) (AID 2283432; active = hit-call score of the fitted dose curve at least 0.9, where 1 is the maximum; inactive = score below 0.9;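 as to AC50: human adrenal H295R cells prestimulated with 10 µM forskolin for 48 h; 11-deoxycortisol secreted into the medium measured by LC-MS/MS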). The settings on record: actives raise or lower the signal. In a few lines:
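Steroidogenesis in human H295R cells: 48 h chemical exposure after forskolin priming, 11-deoxycortisol measured by LC-MS/MS.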

Assay [10] concerns the target Retinoic acid receptor RXR-alpha (Homo sapiens) (UniProt P19793). Nature of the assay: OT_NURR1_NURR1RXRa_0480: Odyssey Thera (OT) 8-hour HEK293T Protein Complementation Assay for Nurr1/retinoid X receptor (RXR) (AID 2283385). In a few lines:
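HEK293T cells expressing Nurr1 and RXRα fused to reporter fragments were dosed with compound for 8 hours. Complex formation was read as fluorescence intensity and analysed as gain of signal against DMSO as baseline.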

Structures are written as SMILES. Several values for one entry are separate records, joined by “and”; a condition that tells them apart may be missing. Equal values may be shown once. Inconclusive results are not listed. Some compounds were tested as several samples or in several runs, with calls that do not always agree. Activity calls are given as the source filed them. The calls were made as follows, unless noted: active = hit-call score of the fitted dose curve at least 0.9, where 1 is the maximum; inconclusive = response in the unintended direction; inactive = score below 0.9.

Chain of Retinoic acid receptor RXR-alpha (Homo sapiens) (P19793 whole entry, looked up, the tested form may be a part): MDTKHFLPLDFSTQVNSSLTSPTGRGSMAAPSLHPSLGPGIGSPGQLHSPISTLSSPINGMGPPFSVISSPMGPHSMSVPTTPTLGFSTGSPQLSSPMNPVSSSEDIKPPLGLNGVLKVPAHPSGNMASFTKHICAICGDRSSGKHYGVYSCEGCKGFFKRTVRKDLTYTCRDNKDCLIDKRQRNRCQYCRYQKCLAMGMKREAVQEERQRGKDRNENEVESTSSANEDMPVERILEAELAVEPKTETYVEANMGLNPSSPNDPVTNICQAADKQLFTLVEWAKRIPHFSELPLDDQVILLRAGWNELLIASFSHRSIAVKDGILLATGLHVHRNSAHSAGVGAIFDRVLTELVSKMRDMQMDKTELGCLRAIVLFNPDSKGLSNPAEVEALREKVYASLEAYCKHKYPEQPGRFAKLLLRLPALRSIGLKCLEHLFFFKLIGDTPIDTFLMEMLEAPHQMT
Chain of Peroxisome proliferator-activated receptor gamma (Homo sapiens) (P37231 whole entry, looked up): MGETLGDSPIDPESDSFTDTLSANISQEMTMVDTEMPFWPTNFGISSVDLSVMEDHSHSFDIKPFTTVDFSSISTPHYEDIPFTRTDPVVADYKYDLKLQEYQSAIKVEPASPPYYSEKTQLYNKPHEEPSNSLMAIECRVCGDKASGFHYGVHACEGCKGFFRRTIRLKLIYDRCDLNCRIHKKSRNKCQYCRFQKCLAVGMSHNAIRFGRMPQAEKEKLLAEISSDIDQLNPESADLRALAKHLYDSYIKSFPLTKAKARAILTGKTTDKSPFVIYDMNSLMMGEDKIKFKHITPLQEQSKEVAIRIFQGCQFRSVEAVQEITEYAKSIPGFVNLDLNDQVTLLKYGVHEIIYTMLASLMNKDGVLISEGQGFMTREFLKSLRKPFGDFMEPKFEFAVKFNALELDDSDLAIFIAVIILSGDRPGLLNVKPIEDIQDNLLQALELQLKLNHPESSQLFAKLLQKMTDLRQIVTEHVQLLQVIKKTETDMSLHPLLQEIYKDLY
Chain of Estrogen receptor beta (Homo sapiens) (Q92731 whole entry, looked up, the tested form may be a part): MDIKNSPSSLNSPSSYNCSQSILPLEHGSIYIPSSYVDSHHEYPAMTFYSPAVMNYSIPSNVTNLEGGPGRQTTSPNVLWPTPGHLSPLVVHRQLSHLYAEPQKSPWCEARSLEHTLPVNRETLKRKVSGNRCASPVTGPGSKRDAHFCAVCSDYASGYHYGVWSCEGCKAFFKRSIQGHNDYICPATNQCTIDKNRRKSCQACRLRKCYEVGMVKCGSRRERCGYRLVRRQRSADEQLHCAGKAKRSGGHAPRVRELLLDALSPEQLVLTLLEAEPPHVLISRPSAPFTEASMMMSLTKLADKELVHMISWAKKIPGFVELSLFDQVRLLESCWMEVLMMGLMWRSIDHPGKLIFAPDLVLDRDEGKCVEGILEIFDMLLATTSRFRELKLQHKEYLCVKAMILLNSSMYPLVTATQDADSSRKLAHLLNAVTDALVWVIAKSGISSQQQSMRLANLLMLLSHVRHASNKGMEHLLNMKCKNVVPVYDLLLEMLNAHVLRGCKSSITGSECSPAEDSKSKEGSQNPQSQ
Chain of Bile acid receptor (Homo sapiens) (Q96RI1 whole entry, looked up, the tested form may be a part): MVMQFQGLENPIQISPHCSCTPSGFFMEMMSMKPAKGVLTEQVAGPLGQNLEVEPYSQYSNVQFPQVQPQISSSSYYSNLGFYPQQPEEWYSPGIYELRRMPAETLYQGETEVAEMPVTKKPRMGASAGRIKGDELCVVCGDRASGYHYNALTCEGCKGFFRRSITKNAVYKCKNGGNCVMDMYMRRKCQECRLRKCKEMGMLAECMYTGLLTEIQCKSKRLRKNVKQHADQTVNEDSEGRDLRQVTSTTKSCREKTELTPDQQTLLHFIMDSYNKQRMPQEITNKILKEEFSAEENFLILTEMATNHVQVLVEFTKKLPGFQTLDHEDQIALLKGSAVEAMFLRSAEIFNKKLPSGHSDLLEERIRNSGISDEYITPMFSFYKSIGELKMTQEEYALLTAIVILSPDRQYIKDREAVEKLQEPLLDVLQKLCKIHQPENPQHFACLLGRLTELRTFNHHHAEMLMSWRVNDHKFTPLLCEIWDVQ
Chain of Estrogen receptor (Homo sapiens) (P03372 whole entry, looked up): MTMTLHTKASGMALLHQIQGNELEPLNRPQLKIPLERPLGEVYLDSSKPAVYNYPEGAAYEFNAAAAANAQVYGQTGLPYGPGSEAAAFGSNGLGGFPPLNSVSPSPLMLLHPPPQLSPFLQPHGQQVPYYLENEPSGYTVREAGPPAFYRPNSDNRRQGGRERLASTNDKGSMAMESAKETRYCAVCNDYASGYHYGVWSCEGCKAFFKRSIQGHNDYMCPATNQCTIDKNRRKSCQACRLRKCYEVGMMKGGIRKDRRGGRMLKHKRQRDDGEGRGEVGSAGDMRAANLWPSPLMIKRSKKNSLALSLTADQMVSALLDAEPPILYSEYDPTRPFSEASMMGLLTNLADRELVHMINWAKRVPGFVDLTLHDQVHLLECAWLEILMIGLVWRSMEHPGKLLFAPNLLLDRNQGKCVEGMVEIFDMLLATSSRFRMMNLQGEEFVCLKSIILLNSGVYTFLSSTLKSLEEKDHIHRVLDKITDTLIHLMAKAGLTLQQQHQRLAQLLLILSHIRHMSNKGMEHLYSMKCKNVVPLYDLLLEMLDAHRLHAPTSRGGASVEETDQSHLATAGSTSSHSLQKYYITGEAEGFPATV

Usually AC50 stands for the concentration at which the activity in the assay is half-maximal. For the compound `CCCCCCCc1ccc(O)cc1`, the AC50 was 12.7 µM (active) and 12.5 µM (active) and 12.6 µM (active) in assay [1]; 50 µM (active) in [4]. Further, the outcome in assay [1], in [2], in assay [3], in assay [4], in assay [5] and in assay [6] was inactive.
As for `ClC(Cl)(Cl)c1ccccc1`, the call in [1], in assay [2], in assay [3], in [7] and in assay [8] was inactive.
With `CCCCC(CC)COP(=O)(Oc1ccccc1)Oc1ccccc1` (stereo not drawn), the compound was called inactive in assay [1], in [2], in assay [3], in assay [8] and in assay [6]. Further, the concentration at half-maximal activity (AC50) in [7] was 2.85 µM (active); in [4] it was 82.1 µM (active).
Consider `O=P(OCC(Br)CBr)(OCC(Br)CBr)OCC(Br)CBr` (stereo not drawn), for which the call in assay [1], in assay [2], in [3], in assay [5] and in assay [6] was inactive. The AC50 is 11.4 µM (active) in [7], 29 µM (active) in assay [8] and 73.9 µM (active) in assay [4].
As for `CCOC(=O)c1ccccc1N`, the result in assay [1], in assay [2], in assay [3], in assay [8], in [4] and in [5] was inactive. Besides, the call in [6] was inactive.
Turning to `ClC1=C(Cl)C2(Cl)C3C(Cl)C(Cl)CC3C1(Cl)C2(Cl)Cl` (stereo not drawn), the compound was called inactive in assay [1], in assay [2], in assay [3], in [7], in [5] and in [6].
As for `O=S(=O)(c1ccc(O)cc1)c1ccc(O)cc1`, the AC50 in assay [1] was 39.5 µM (active); in assay [2], 12.6 µM (active); in assay [3], 51.9 µM (active); in assay [9] it was 19.1 µM (active). In addition, the result in assay [7], in assay [5] and in [6] was inactive.
`O=C(CBr)OCc1ccccc1`: the compound was classed as inactive in assay [1], in assay [2], in [3], in assay [7], in assay [4] and in assay [5]. For the same compound, the outcome in assay [6] was inactive.
For `CCOP(=S)(Oc1ccc([N+](=O)[O-])cc1)c1ccccc1` (stereo not drawn), the outcome in assay [1], in [10], in assay [4], in assay [5] and in assay [6] was inactive. The values for the AC50 in assay [2] and in assay [3] were 12.7 µM (active) and 18.4 µM (active), respectively.
Turning to `CCCCN(CC)C(=O)SCCC`, the outcome in assay [1], in assay [2], in assay [3], in assay [7], in [8] and in assay [5] was inactive. Besides, in assay [6], the compound was classed as inactive.
Regarding `O=S1(=O)OCC2C(CO1)C1(Cl)C(Cl)=C(Cl)C2(Cl)C1(Cl)Cl` (stereo not drawn), the result in assay [1], in [2], in [3], in [5] and in assay [6] was inactive. Moreover, the AC50 is 49.3 µM (active) in [7], 50 µM (active) in [8] and 7.28 µM (active) in [9].
With `O=C(O)C1C(C(=O)O)C2(Cl)C(Cl)=C(Cl)C1(Cl)C2(Cl)Cl` (stereo not drawn), the outcome in [1], in assay [2], in [3], in assay [7] and in assay [8] was inactive.
On to `CCCCC(CC)COC(=O)c1c(Br)c(Br)c(Br)c(Br)c1C(=O)OCC(CC)CCCC` (stereo not drawn), for which the result in assay [1], in assay [2], in assay [3], in assay [7], in [8] and in [4] was inactive. The result in assay [5] and in [6] was inactive.
For the compound `COCCOCCO`, the compound was called inactive in assay [1], in assay [2], in assay [3], in [4], in assay [5] and in assay [6].
In the case of `Nc1ccc2ccccc2c1`, the compound was called inactive in [1], in assay [2], in assay [3], in assay [10], in [4] and in [5]. Moreover, the compound was classed as inactive in [6].
For the compound `Cc1ccc(O)cc1C`, the outcome in [1], in assay [2], in assay [3] and in assay [4] was inactive.
Turning to `CCOP(=S)(OCC)SCSCC`, the outcome in [1], in assay [2], in assay [3], in [8], in assay [5] and in [6] was inactive. For the same compound, the AC50 in assay [7] was 32.6 µM (active).
Consider `CC(C)(C)OOC(C)(C)C`, for which the outcome in [1], in [2], in assay [3], in assay [7], in [4] and in [5] was inactive. Moreover, in [6], the compound was classed as inactive.
Turning to `Cc1ccc(N)cc1N`, the outcome in assay [1], in [2], in [3], in [7], in assay [8] and in [10] was inactive. The call in [4], in assay [5], in assay [6] and in [9] was inactive.
In the case of `O=[N+]([O-])c1ccccc1`, the compound was called inactive in assay [1], in assay [2], in assay [3], in assay [10], in [4] and in [5]. The compound was classed as inactive in [6].
For the compound `CCC(C)(C)c1ccc(O)cc1`, the AC50 is 4.88 µM (active) in assay [1]; 1.32 µM (active) in assay [2]; 0.619 µM (active) in assay [3]; 60.9 µM (active) in [7]; 66.4 µM (active) in assay [4]. Also, the compound was classed as inactive in assay [8], in assay [5], in assay [6] and in assay [9].
Turning to `CCCCc1ccc(O)cc1`, the half-maximal activity concentration (AC50) in [1] was 19.6 µM (active); in [8] it was 67.9 µM (active). For the same compound, the compound was classed as inactive in assay [2], in [3], in assay [7], in [4], in [5] and in [6]. For the same compound, in assay [9], the call was inactive.
Regarding `Cc1ccc([N+](=O)[O-])cc1C`, the result in assay [1], in assay [2], in [3], in assay [7], in assay [8] and in [4] was inactive. Moreover, the compound was classed as inactive in [5] and in assay [6].
As for `CC(Cl)(Cl)C(=O)O`, the call in assay [1], in [2], in assay [3], in assay [10], in [4] and in assay [5] was inactive. In addition, the result in assay [6] was inactive.
`CCCCN(CCCC)SN(C)C(=O)Oc1cccc2c1OC(C)(C)C2`: the compound was classed as inactive in [1], in assay [2], in assay [3], in [4], in assay [5] and in assay [6]. For the same compound, in assay [4], the AC50 is 84.7 µM (active).
Consider `CCOc1ccc(C(C)(C)COCc2cccc(Oc3ccccc3)c2)cc1`, for which the compound was called inactive in assay [1], in assay [2], in assay [3], in assay [7], in assay [4] and in assay [5]. For the same compound, the compound was classed as inactive in [6].
With `CC(Cc1ccc(OCC(=O)O)cc1)NCC(O)c1csc(C(F)(F)F)n1` (stereo not drawn), the compound was classed as inactive in assay [1], in assay [2], in [3], in assay [10], in [4] and in assay [5]. Also, the call in [6] was inactive.
For the compound `CCCCN(CCCC)N=O`, the compound was classed as inactive in assay [1], in assay [2], in assay [3], in [7], in assay [4] and in [5]. Also, the compound was called inactive in assay [6].
As to `CCNc1nc(Cl)nc(NC(C)(C)C)n1`, the result in [1], in assay [2], in [3], in [7], in assay [8] and in assay [4] was inactive. In addition, the compound was classed as inactive in [5], in assay [6] and in assay [9].
